34 compounds from ChEMBL document CHEMBL1157539, “Thousands of chemical starting points for antimalarial lead identification” (Nature, 2010) can be followed below.

As usually defined, the Inhibition is the change of the read-out against control, counted positive when it falls.

Molecules are shown by their SMILES. Values joined by “and” are separate entries in the source; they are usually repeats but may differ in a detail not shown here. Identical values can stand only once.

This test concerns Plasmodium falciparum. The experiment in a line: GSK_TCMDC: Inhibition of Plasmodium falciparum Dd2 in whole red blood cells, using parasite LDH activity as an index of growth. Test compounds present at 2uM. The test is classed as functional.
As to `Cc1ccc2c(C3=CCN(CCCCC4(C)C(=O)Nc5c(F)cccc54)CC3)c(C)[nH]c2c1` (centres undefined), the Inhibition came out at 89%.

Consider `O=C(c1ccccc1)C1CC1CN1CC=C(c2c[nH]c3ccccc23)CC1` (centres undefined), for which the Inhibition is given as 73%.

For the compound `Br.CC(Cc1ccc(CSC(C)C)cc1)NCC(O)c1cccc(Cl)c1` (centres undefined), the Inhibition is 98%.

`O=P(O)(O)Oc1c(Br)cc(Br)cc1-c1cc(Br)cc(Br)c1O` [BROMOFENOFOS] came in with an Inhibition of 0%.

`CC[C@H]1CN2CC[C@@H]1C[C@H]2[C@H](O)c1cc(N2CCC(O)(c3ccccc3)CC2)nc2ccc(OC)cc12` registered an Inhibition of 98%.

`N#Cc1c(Cl)cccc1Oc1ccc(S(=O)(=O)NC2CCC(CN3CCC(c4c[nH]c5ccccc45)CC3)CC2)cc1` (centres undefined): the Inhibition was 36% and 16%.

In the case of `CN1CCN(c2ccc3[nH]c(-c4ccc5[nH]c(-c6ccc(O)cc6)nc5c4)nc3c2)CC1.Cl.O`, the Inhibition is listed as 100%.

`CNCCCCCCOc1ccc(CC(C)NCC(O)c2cccc(C(F)(F)F)c2)cc1.Cl` (centres undefined) displayed an Inhibition of 79%.

Compound `CN(c1ccc(NC(=O)CCOc2ccccc2)cc1)C1CCN(Cc2cccc(O)c2)CC1.O=C(O)C(F)(F)F` displayed an Inhibition of 0%.

The compound `Cc1[nH]c2ccccc2c1C1=CCN(CCCCC23CCCc4cccc(c42)NC3=O)CC1` (centres undefined) displayed an Inhibition of 91%.

`CC(Cc1ccc(Oc2ccccc2)cc1)NCC(O)c1cccc(C(F)(F)F)c1` (centres undefined) returned an Inhibition of 99%.

`C[C@H](Cc1ccc(OCCCCCCOc2ccccc2)cc1)NC[C@H](O)c1cccc(Cl)c1.Cl` registered an Inhibition of 99%.

`O=C(/C=C/c1cc(F)c(F)cc1F)N1CCC(CN2CCC(c3c[nH]c4ccccc34)CC2)CC1` came in with an Inhibition of 3%.

Regarding `O=C(NC1CCC(CN2CCC(c3c[nH]c4ccccc34)CC2)CC1)c1cc2ccccc2s1` (centres undefined), the Inhibition is 68% and 43%.

As for `CC(C)C[C@H](Nc1ccc(C#N)c2ccccc12)C(=O)N[C@@H]1CCCc2ccccc21.O=C(O)C(F)(F)F`, the Inhibition was determined as 100%.

Turning to `Cc1c(C(=O)NC2CCC(CN3CCC(c4c[nH]c5ccccc45)CC3)CC2)cnn1-c1c(Cl)cc(Cl)cc1Cl` (centres undefined), the Inhibition is given as 97%.

`O=C(NC1CCC(CN2CCC(c3c[nH]c4ccccc34)CC2)CC1)c1cn(Cc2ccccc2)c2ccccc12` (centres undefined) gave an Inhibition of 48%.

For `CC[C@H]1CN2CC[C@H]1C[C@@H]2[C@@H](O)c1ccnc2ccc(OC)cc12.Cl`, the Inhibition is 95%.

The compound `COc1ccc(OC)c(C(O)C(C)NCc2cc(Cl)ccc2O)c1.Cl` (centres undefined) displayed an Inhibition of 99%.

Regarding `CC(C)c1ccc(C=CC(=O)NC2CCC(CN3CCC(c4c[nH]c5ccccc45)CC3)CC2)cc1` (centres undefined), the Inhibition is 85%.

The compound `CNC(=O)c1ccc2[nH]cc(C3CCN(CC4CCC(NC(=O)/C=C/c5ccc(Cl)c(Cl)c5)CC4)CC3)c2c1` (centres undefined) returned an Inhibition of 90%.

For the compound `CC(Cc1ccc(C(C)(C)C)cc1)NCC(O)c1ccccc1.Cl` (centres undefined), the Inhibition amounted to 89%.

In the case of `O=C(O)/C=C\C(=O)O.OC1(c2ccc(Cl)c(C(F)(F)F)c2)CCN(CCOC2c3ccccc3CSc3ccc(Cl)cc32)CC1` (centres undefined), the Inhibition is 58%.

Take `CN(C)CCCOc1ccc(CN2CCC(c3c[nH]c4ccc(NCC5CCCCC5)cc34)CC2)cc1.O=C(O)C(F)(F)F`: the Inhibition came to 99%.

In turn, `O=c1c2ccccc2nc(/C=C/c2ccc([N+](=O)[O-])cc2)n1-c1ccccn1` returned an Inhibition of 96%.

In the case of `COc1ccccc1CC(C)NCC(O)c1cccc(Cl)c1` (centres undefined), the Inhibition is given as 98%.

In turn, `O=C(O)c1ccc2nc(-c3ccc(-c4ccccc4)cc3)n(C3CCN(Cc4ccc(-c5ncc[nH]5)cc4)CC3)c2c1` yielded an Inhibition of 99%.

As for `COC(=O)c1ccc(CC(C)NCC(O)c2cccc(C(F)(F)F)c2)cc1C` (centres undefined), the Inhibition was 74%.

`O=C(NC1CCC(CN2CCC(c3c[nH]c4ccccc34)CC2)CC1)c1cc(-c2ccccc2)c(C(F)(F)F)s1` (centres undefined) had an Inhibition of 100%.

Take `CC[C@H]1CN2CC[C@@H]1C[C@H]2[C@H](O)c1cc(-c2c(C)noc2C)nc2ccc(OC)cc12.Cl`: the Inhibition was 98%.

Regarding `COC(=O)/C=C/c1ccc(CC(C)NCC(O)c2cccc(Br)c2)cc1` (centres undefined), the Inhibition came to 93%.

As to `Cc1cc(CN2CCN(CCOC(c3ccccc3)c3ccccc3)CC2)ccc1O`, the Inhibition worked out at 96%.

Regarding `Cc1c(C)c2c(c(C)c1O)CC[C@](C)(C(=O)NC1CCC(CN3CCC(c4c[nH]c5ccccc45)CC3)CC1)O2` (some centres undefined), the Inhibition is 98% and 48%.

As for `CCOc1ccc2nccc([C@@H](O)[C@@H]3C[C@@H]4CCN3C[C@@H]4CC)c2c1.Cl` [ETHYLHYDROCUPREINE HYDROCHLORIDE], the Inhibition turned out to be 99%.
